# Pf growth 96h: inhibits malaria parasite growth, 96 h; P. falciparum luciferase reporter growth, 96 h; 320,000 compounds, 6.9% hits; AID 504834; Potency, µM (top dose mostly 28.7 µM), for inactives: top-dose activity change, negative = inhibition, hits mostly inhibitors; note: potency is the fitted concentration of half-maximal effect; % is set by controls: 0 for no effect and ±100 for the full control effect
#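 Delayed-death screen, second-generation endpoint: infected erythrocytes, 2% hematocrit, 0.05% parasitemia final; 96 hours at 37 C, 5% CO2; luciferase detection reagent; luminescence decrease equals reduced growth.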
# HCMV antiviral: blocks human cytomegalovirus replication; HFF cells, HCMV-luciferase reporter, 72 h; active compounds read low; activity change, negative = inhibition, % at 57.5 µM; 410,000 compounds, 4.5% hits; in the data active = activity change below about -60%; inconclusive = no clear call, values can overlap the other calls; inactive = above about -39%; note: % is set by controls: 0 for no effect and ±100 for the full control effect
#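 Screen run at 2 compound doses on HFFs infected with reporter HCMV, MOI 1 PFU/cell. Luciferase activity from cell lysates at 72 h post infection gave inhibition relative to buffer-only and Salinomycin wells.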
# Pf growth 48h: P. falciparum growth inhibition at 48 hours (one generation) | P. falciparum luciferase growth in erythrocytes, 48 h | Potency, µM (series often up to 28.7 µM), for inactives: at the highest dose activity change, negative = inhibition, usual class: inhibitors | 310,000 compounds, 5.9% hits; note: potency is the fitted concentration of half-maximal effect; % is set by controls: 0 for no effect and ±100 for the full control effect
#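 Luciferase-expressing P. falciparum in infected erythrocytes (2% hematocrit, 0.1% parasitemia final) in RPMI 1640/0.5% Albumax were exposed to compound for 48 hours at 37 C, 5% CO2; growth read as luminescence.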
# CHX counter: counter-screen hit for Shiga toxin inhibitors, cycloheximide; cell reporter, cycloheximide protein synthesis inhibition counterscreen; 300,000 compounds, 12% hits; max response, %; in the data active = max response mostly above about 13%, no sharp cut-off; inactive = mostly below about 14%; note: read at 38.3 µM for the half of the compounds with a filed dose; 0% is about no effect
# Shiga toxin inh: inhibitors of Shiga toxin in Vero cells | Vero cells, Shiga toxin protein synthesis inhibition reporter | inhibition, % at 38.7 µM | 290,000 compounds, 9.2% hits; in the data active = inhibition mostly above about 28%, no sharp cut-off; inactive = mostly below about 43%; note: 0% is about no effect
# HCV inhibitor: blocks hepatitis C virus | 340,000 compounds, 3.4% hits | Huh7.5.1 HCVcc-Cre infection, luciferase reporter, 44 h | Potency, µM (top dose mostly 41.8 µM), for the others: at the top dose activity change, negative = inhibition, hits mostly inhibitors; note: potency is the fitted concentration of half-maximal effect; % is set by controls: 0 for no effect and ±100 for the full control effect
#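 Infectious HCV cell culture screen: compound-treated cells (1,000/well, pre-plated 4 h) are infected with HCVcc-Cre at roughly 0.5 moi and grown 44 h. Infection is quantified by luciferase signal after 15 min substrate incubation at room temperature.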
# * hit, by the source's call; i = inactive; ? = inconclusive; . = not tested or not shown; [ ] = another dose, or the depositor's remark. A selection: hits, their analogues and other compounds. The true share with any hit is near 21%. Unless noted, calls come from the whole dose curve; as a rule, active = well fitted inhibition curve with a large enough effect; inconclusive = small, poorly fitted or top-dose-only effect, or another doubt; inactive = no such curve, though single readings can be large or run the other way.
SMILES,Pf growth 96h,HCMV antiviral,Pf growth 48h,CHX counter,Shiga toxin inh,HCV inhibitor
CN(C)S(=O)(=O)c1ccc2c(c1)N(CC(=O)N1CCN(c3cccc(Cl)c3)CC1)CCS2,.,1.7,.,.,.,.
Cc1ccc2[nH]cc(S(=O)(=O)c3ccc(C)c(C)c3)c(=O)c2c1,?,-17.3,4.0%,-3.0,14.8,-9.4%
CCCn1c(SCC#N)nc2c(c1=O)C1(CCCC1)Cc1ccccc1-2,4.65µM*,-30.1,-20.9%,-3.6,-7.4,-17.8%
COc1ccc(/C=N/NC(=O)c2ccncc2)cc1[N+](=O)[O-],4.15µM*,-39.7,28.9%,1.9,-7.9,21.8%
O=c1cc(CSc2nc(NCc3ccc(Cl)cc3)c3ccccc3n2)nc2ccc(Cl)cn12,.,-31.6,.,.,.,45.8%
COC(=O)C(NC(C)=O)(Nc1ccc(C)cn1)C(F)(F)F (configuration not stated),-10.4%,-8.3,-25.3%,-0.3,-1.2,22.7%
COc1ccc(CC(=O)Nc2ccc(C(N)=O)cc2)cc1,33.7%,18.6,-7.4%,-0.5,-7.1,-8.1%
O=c1c2oc3ccccc3c2n(Cc2ccc(Cl)cc2)c(=O)n1Cc1ccccc1,.,-3.1,.,.,.,.
N#Cc1cccc(NC(=O)CNc2cccc(S(=O)(=O)N3CCCC3)c2)c1,?,-26.3,10.4µM*,.,.,2.51µM*
CN1CCN(C2=Cc3ccccc3Sc3cc(F)c(F)cc32)CC1,?,7.7,6.57µM*,-3.7,-11.1,11.2µM*
COc1ccc(NC(=O)c2cc3c(Cl)nc4ccccc4c3s2)cc1OC,-1.8%,-82.9*,2.08µM*,7.0,-12.1,?
Cc1cc(C)cc(NC2=NC3(CCCCC3)N=C(N)N2)c1,1.04µM*,?,.,-3.6,-1.5,-19.2%
CCOC(=O)c1cnc(-c2ccccc2)nc1Oc1ccc(OC)cc1,5.22µM*,?,8.28µM*,8.1,-9.4,-9.6%
CN1CCc2cc3c(c4c2[C@H]1Cc1ccccc1-4)OCO3,.,.,.,-6.0,2.5,.
CN1CCC(NC(=O)c2cc(-c3cccc(Br)c3)nc3ccccc23)CC1,-10.7%,-29.7,13.1µM*,-2.6,-7.8,11.2µM*
O=S(=O)(c1ccccc1)N1CCN(Cc2c(O)ccc3ccccc23)CC1,.,-4.2,.,.,.,9.3%
CCCCOC(=O)c1cc(=O)[nH]c2ccc(C)cc12,?,?,?,5.1,0.8,12.4%
OCC1CCN(Cc2nc(Cc3ccccc3Cl)no2)CC1,?,-3.1,2.4%,12.4*,23.5,26.2%
CCCOc1ccc(F)cc1-c1cc(C(=O)Nc2ccc(C)c(NS(C)(=O)=O)c2)[nH]n1,.,-32.0,.,.,.,.
COc1cc(/C=N/n2cnnc2)ccc1OS(=O)(=O)c1ccccc1[N+](=O)[O-],270.0%,61.3,20.7%,10.6,30.0,0.9%
Cc1ccc(NC(=O)c2sc3nc4c(c(-c5ccco5)c3c2N)CCC4)cc1,2.33µM*,-28.0,?,5.6,17.7,?
COc1ccc(-c2nnc(SCC(=O)N3CCCCC3)o2)cc1,-13.9%,1.0,12.2%,11.5,25.9,-17.5%
Cn1c(C(=O)N2CCc3ccccc3C2)cc2oc3ccccc3c21,11.6%,.,106.6%,37.7*,61.0*,-8.1%
Cc1ccc(-n2nc(CO)c(C(=O)NCC(c3ccccc3)c3ccccc3)n2)cc1,.,38.7,.,.,.,.
O=C(/C=C\c1cccs1)c1c(O)ccc2ccc(=O)oc12,?,-61.6*,-10.1%,-5.3,-13.3,-7.1%
SMILES,Pf growth 96h,HCMV antiviral,Pf growth 48h,CHX counter,Shiga toxin inh,HCV inhibitor
Cc1cccc(N2CCN(c3nc4ccc(C(=O)c5ccccc5)cc4n4cnnc34)CC2C)c1 (configuration not stated),.,0.0,.,.,.,.
COc1ccccc1CNC(=O)CN1C(=O)NC2(CCCCCC2)C1=O,.,7.9,.,.,.,-15.7%
COc1ccc([C@]23Cc4ccccc4C(O2)C2=C(O3)C(=O)c3ccccc3C2=O)cc1,45.1%[5.75 µM],.,1.51µM*,19.1*,i,.
CC(=O)c1ccc(N2CCN(C(=O)c3cc4c(-c5ccccc5F)nn(C)c4s3)CC2)cc1,?,-12.7,.,-7.3,-9.6,14.1µM*
COc1ccc(C(=O)NCCC2=CCCCC2)cc1,-0.1%,-4.0,191.4%,30.9*,50.6,5.9%
Cc1c(CCC(=O)NCCCC(=O)O)c(=O)oc2cc3oc4c(c3cc12)CCCC4,0.9%,?,-18.3%,8.4,-6.2,1.3%
O=C(COc1ccc(Br)cc1)c1ccc2c(c1)CCCC2,8.28µM*,-19.7,33.1%,-2.6,-4.6,-18.0%
CSCC[C@H](NC(=O)OC(C)(C)C)C(=O)N/N=C/c1ccc2nccnc2c1,?,-22.8,-9.0%,5.8,2.8,8.4%
CCn1ncc(NC(=S)Nc2ccc3c(c2)OCO3)c1C(N)=O,-16.2%[5.75 µM],-10.3,11.8%,14.8*,67.7*,6.2%
O=C(O)c1ccccc1C(=O)NCC(O)COc1ccc(Cl)cc1 (configuration not stated),45.7%,-29.3,30.3%,37.8*,54.9*,?
C=CCNc1nc(Nc2ccc([N+](=O)[O-])cc2)nc(OC)n1,155.0%,-27.2,?,7.9,36.8,-7.5%
CCOCCCn1c(C)nc2c(c1=O)c1nc3ccccc3nc1n2-c1ccc2c(c1)OCCO2,?,.,5.22µM*,-2.9,-25.4,-11.3%
COc1ccc(CNCCC(c2ccc(OC)cc2)c2ccccc2OC)cc1 (configuration not stated),?,?,?,-3.3,-4.3,?
CCCCCCCN(C(=O)CCl)c1ccccc1C,?,-82.9*,?,-3.1,-13.9,?
COc1ccc(NC(=O)c2cc(-c3ccncc3)nc3ccc(Br)cc23)cc1OC,31.3%,-89.7*,13.1µM*,-1.5,30.0,12.6µM*
CCC[C@@H]1NC(=O)CNC(=O)[C@H](Cc2ccccc2)NC(=O)[C@H]([C@H](C)O)NC(=O)[C@H](CCC(N)=O)NC(=O)C(C(C)C(C)Cl)NC(=O)[C@H](CC(C)C)N(C)C(=O)[C@H](C)NC(=O)CC(O)C(NC(=O)[C@@H](CC(C)C)NC=O)C(C)OC1=O (some centres not stated),.,18.3,.,.,.,.
C=CCn1c(C(C)NC(=O)C(C)(C)C)nc2ccccc21 (configuration not stated),?,-27.7,2.1%,-1.1,-0.4,12.1%
Cc1cccc(NC2=Nc3ccccc3N3C2=Nc2c(c(C)nn2-c2ccccc2)C3c2ccc(O)c(O)c2)c1 (configuration not stated),11.7µM*,-97.1*,?,-2.5,-3.9,?
O=C(Nc1ccccc1C(F)(F)F)C(O)(c1ccccc1)C1CCCCC1 (configuration not stated),2.5%,-31.1,?,.,.,10.3%
Cc1cccc(Cn2ccn(Cc3ccc(Cl)cc3)c(=O)c2=O)c1,.,-62.1*,.,.,.,.
CN(CCc1cnn(C)c1)Cc1cn(C)nc1-c1ccc2c(c1)OCCO2,0.0%,-2.2,23.5%,6.4,3.4,4.8%
Cc1c(C(=O)NCc2ccc(Cl)c(Cl)c2)sc(=O)n1Cc1ccc(S(C)(=O)=O)cc1,.,-79.7*,.,.,.,.
Cc1cc(=O)[nH]c(NN=Cc2c(Cl)cccc2Cl)n1,.,?,.,.,.,13.7%
